# NALP1 inh: NALP1 inflammasome inhibitors in reconstituted yeast, colorimetric, S. cerevisiae, triplicate retest. S. cerevisiae NALP1/ASC/caspase-1 growth, X-gal OD620, 72 h. inhibition, % at 10 µM. hit rate 0.61% among 280,000. AID 2071, 2009; in the data active means inhibition mostly above about 24%, no sharp cut-off; inactive means mostly below about 32%
# tim23-1 inh: growth inhibitors of tim23-1 mutant yeast, primary screen, luminescence, uHTS | S. cerevisiae tim23-1 growth, BacTiter-Glo luminescence, 24 h | inhibition, % at 20 µM | hit rate 1.3% among 330,000 | AID 463212, 2010;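 active means growth inhibition of the mutant yeast at or above 50%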;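 further: temperature-sensitive mutant grown at 25 °C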
# SKKanGAS inh: S. pyogenes SKKanGAS growth inhibitors in kanamycin, primary screen, streptokinase expression inhibitor project, SKKanGAS strain, BacTiter-Glo luminescence. 6 h. inhibition, % at 7.5 µM. hit rate 1.3% among 300,000. AID 1662, 2009;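 active means mean replicate score, as percent of positive control median, at least 50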;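 further: strain carries kanamycin resistance gene driven by streptokinase promoter and grows in 40 µg/ml kanamycin; loss of luminescence reflects streptokinase promoter inhibition or plain growth inhibition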
# TIM10 inh: growth inhibitors of isogenic TIM10 control yeast, primary screen, counter-screen for tim10-1 yeast inhibitor project, luminescence, uHTS; inhibition, % at 10 µM; AID 463195, 2010; hit rate 1.4% among 330,000; S. cerevisiae TIM10 strain growth, BacTiter-Glo luminescence, 24 h;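 active means inhibition of 40% or more at the single tested concentration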;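 further: wild-type TIM10 isogenic control strain grown at permissive 25 °C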
# tim10-1 inh: growth inhibitors of tim10-1 mutant yeast, primary screen, luminescence, uHTS | S. cerevisiae tim10-1 ts strain growth, BacTiter-Glo, 24 h | inhibition, % at 20 µM | hit rate 2.2% among 330,000 | AID 463190, 2010;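 active means inhibition of at least 40%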;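 further: mutant grown at 25 °C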
# PfHsp90 yeast 2: growth inhibition of PfHsp90-expressing yeast, primary screen, antimalarial PfHsp90 inhibitor project, S. cerevisiae, BacTiter-Glo luminescence, single point, set 2 | BacTiter-Glo ATP, 48 h; yeast lacking PDR1 and PDR3 efflux regulators | inhibition, % at 9.4 µM | hit rate 0.32% among 310,000 | AID 504621, 2011;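 active means every replicate shows inhibition above about 80%, whatever the replicate mean, limit read from the data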
# tim10-1 conf: growth inhibitors of tim10-1 mutant yeast, confirmation, single concentration, luminescence, S. cerevisiae | AID 463213, 2010 | hit rate 56% among 7,400 | shares compounds with tim10-1 inh | S. cerevisiae tim10-1 ts strain growth, BacTiter-Glo, 24 h | inhibition, % at 20 µM;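 active means inhibition of yeast growth at or above a set limit in either of two repeat tests at 20 µM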;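 further: tim10-1 mutant grown at permissive 25 °C to find synthetic lethal compounds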
# TIM10 conf: growth inhibitors of wild-type TIM10 yeast, confirmation, counter-screen for tim10-1 synthetic lethality project, single concentration, luminescence, S. cerevisiae | shares compounds with TIM10 inh | S. cerevisiae tim10 strain growth, BacTiter-Glo luminescence, 24 h | inhibition, % at 10 µM | hit rate 63% among 4,600;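 active means inhibition of yeast growth at or above a set limit in either of two replicates at 10 µM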; further: this counterscreen used the strain with wild-type TIM10
# Numbers stand for hits; . = inactive; ? = inconclusive; / = no result given. Compounds with a hit are over-represented: about 4.8% of the library has one in this group of screens.
SMILES,NALP1 inh,tim23-1 inh,SKKanGAS inh,TIM10 inh,tim10-1 inh,PfHsp90 yeast 2,tim10-1 conf,TIM10 conf
CCOC(=O)/C(=C/c1c(C)n(C)c2ccc([N+](=O)[O-])cc12)C(C)=O,.,.,.,53.6,58.2,.,37.2,40.2
Cc1ccc(S(=O)(=O)N2CCN(C(=O)Cc3ccccc3)CC2)cc1,.,.,.,.,.,/,/,/
COc1ccccc1NCC(O)Cn1c2ccccc2c2ccccc21 (stereo not given),.,.,.,42.5,52.2,.,.,40.5
Cc1ccc(C(=O)Nc2ccc(C(=O)NCC3CCCO3)cc2)cc1 (stereo not given),.,.,.,.,.,.,/,/
CN(C)S(=O)(=O)c1cccc(N2C(=O)CC3(CCCCC3)CC2=O)c1,.,.,.,.,.,.,/,/
O=C(Oc1ccc(F)cc1C(=O)/C=C/c1cccs1)c1cccc([N+](=O)[O-])c1,.,.,.,49.9,50.8,.,39.5,.
CCOC(=O)c1c(NC(C)=O)sc2c(O)cccc12,.,.,.,49.6,45.2,.,.,38.1
CCc1n[nH]c(=S)n1/N=C/c1c(C)nn(-c2ccccc2)c1Cl,.,.,.,.,.,.,/,/
CCCNc1nc(-c2ccccc2)c(C(=O)OCC)cc1C#N,.,.,.,.,.,.,/,/
O=C(CCN1C(=O)/C(=C\c2ccccc2F)SC1=S)N1CCCCC1,.,.,.,42.2,.,.,/,.
CCC1CSC(Nc2ccc(C(=O)/C=C/c3cccc(C)c3)cc2)=N1 (stereo not given),.,.,.,62.4,57.5,.,44.3,62.1
CC(C)NC(=O)c1cnc(Sc2ncc(C(F)(F)F)cc2Cl)n1C,.,.,.,.,.,.,/,/
Cc1c(C(=O)N2CCOCC2)oc2ccc(S(=O)(=O)N3CCCC3)cc12,.,.,.,.,.,.,/,/
CCCCN(CC)CCCNC(=O)c1cc2cc3ccc(OC)cc3nc2o1,.,.,.,65.9,42.5,.,44.5,.
CC(C)CN1C(=O)/C(=C/c2cccs2)NC1=S,.,.,.,48.2,42.8,.,.,40.5
Cc1ccc2cc(CCNS(=O)(=O)c3ccc(F)cc3)c(=O)[nH]c2c1,/,.,/,.,.,.,/,/
CC(C)CC(=O)NC(=S)NCCc1ccccc1,.,.,.,45.6,46.9,.,.,.
COc1ccc(Cc2nc(C(=O)Nc3ccc(Cl)cc3)cs2)cc1,.,.,.,47,.,.,/,37
O=C(Cn1cnc2ccc(Br)cc2c1=O)c1cccs1,.,.,.,.,.,.,/,/
CC(=O)c1ccc(N2CCN(C(=O)c3cc(-c4cccnc4)nc4ccc(Br)cc34)CC2)cc1,.,.,.,.,.,.,/,/
O=C1c2ccccc2C(=O)c2c1ccc1c(=O)n(C3CCCCC3)[nH]c21,.,.,?,50.5,49.5,.,39.0,53.6
Cc1ccccc1CNC(=O)CCc1ccccc1,.,.,.,.,.,.,/,/
CC(=O)N1CCOc2ccc(S(=O)(=O)N3CCC(C(=O)Nc4ccc(C)cc4C)CC3)cc21,.,.,.,.,.,.,/,/
Cc1ccc(S(=O)(=O)Nc2cccc(Cl)c2)cc1NC(=O)C1CC1,/,.,/,.,.,.,/,/
Nn1cnnc1N/N=C/c1cccc(Cl)c1Cl,.,.,.,52.3,51.0,.,50.2,59.9
SMILES,NALP1 inh,tim23-1 inh,SKKanGAS inh,TIM10 inh,tim10-1 inh,PfHsp90 yeast 2,tim10-1 conf,TIM10 conf
COc1ccc(OC(C)C(=O)Nc2ccc(F)cc2F)cc1 (stereo not given),.,.,.,.,.,.,/,/
CCCCC[C@@H]1C=C(C(=O)O)[C@H](c2ccc(OC)c(OC)c2)N1S(=O)(=O)c1ccc(C)cc1,/,.,/,97,.,.,/,.
COC(=O)Cc1c(C)c2cc(Cl)c(OC(=O)c3ccco3)cc2oc1=O,.,.,.,54.3,.,.,/,40.5
Cc1cc(C)nc(SCC(=O)Nc2sc3c(c2C#N)CCC(C)C3)n1 (stereo not given),/,.,.,.,.,.,/,/
COc1ccccc1CNCC(O)(c1ccc(Cl)cc1)c1ccc(Cl)cc1,.,.,.,51.5,46.1,/,.,44.4
C=CCNC(=O)/C(C#N)=C/c1ccc(C(=O)O)cc1,.,.,.,.,.,.,/,/
Cc1cc(/C=N/n2c(COc3ccccc3C)nc3ccccc3c2=O)c(O)c([N+](=O)[O-])c1,.,.,51.9,43.4,40.7,.,.,.
CC(=O)NC(CCS(C)(=O)=O)C(=O)Nc1ccccc1 (stereo not given),.,.,.,.,.,.,/,/
COc1ccc2nc3oc(C(=O)NC4CCN(Cc5ccccc5)CC4)cc3cc2c1,.,.,/,74.3,51.6,.,50.0,43.8
CN1c2ccccc2Oc2nnc(N3CCN(Cc4ccccc4)CC3)cc21,.,.,.,74.8,41.0,.,54.2,43.6
C=CCn1c(CCNC(=O)c2cccs2)nnc1SCC(=O)Nc1cccc(F)c1,.,.,.,.,.,.,/,/
O=C(COc1ccc(S(=O)(=O)Nc2ccccc2)cc1)NCc1ccncc1,.,.,.,.,.,.,/,/
COC(=O)C(O)(CC(=O)Nc1ccc(C)c(F)c1)C(F)(F)F (stereo not given),.,.,.,.,.,.,/,/
Cc1cc(C)cc(N(CCC#N)C(=O)COC(=O)c2ccccc2SCC(=O)N2CCCC2)c1,.,.,.,.,.,.,/,/
Clc1ccc(Nc2nc(C3CC3)cs2)cc1,.,.,.,43.1,53.7,.,48.8,.
CC(C)N1C/C(=C/c2ccsc2)C(=O)/C(=C/c2ccsc2)C1,/,.,.,45.6,40.4,.,.,34.4
CC(=O)Nc1cccc(NC(=O)c2cccc3cccnc23)c1,.,.,.,.,.,.,/,/
CCCCc1ccc(NC(=S)NCc2cccs2)cc1,.,.,.,40.4,46.2,/,42.6,34.6
Cn1nnnc1SCC(=O)Nc1ccccn1,.,.,.,.,.,/,/,/
CCOC(=O)C(C(=O)OCC)C(Nc1ccc(Br)cc1)c1ccccc1 (stereo not given),.,.,.,50.7,51.2,.,39.2,52.0
COc1ccc(NCc2nnc(SCc3ccc(Cl)cc3)n2-c2ccccc2)cc1,.,.,.,54.4,52.4,.,39.4,.
CCCN1C(=O)/C(=C/c2ccc(C)s2)NC1=S,.,.,.,45.2,46.5,.,.,40.5
